# Assay results published in PubChem BioAssay AID1851 (National Center for Advancing Translational Sciences (NCATS), 2009).
# Values joined by “and” are separate entries in the source; they are usually repeats but may differ in a detail not shown here. Equal values may be shown once. Hit rate of the full screen: of about 16,000 compounds, about 5,100 (32%) were called active. Roughly 25% stayed inconclusive and do not appear here. This is one part of the list. Values without a mark were called inactive. Calls follow the shape of the dose curve; as a rule, active = well fitted curve in the direction sought with a large enough effect; inconclusive = small, poorly fitted or top-dose-only effect, or effect the other way; inactive = no such curve, though single readings can be large or run the other way.
# Molecular target: Cytochrome P450 3A4 (Homo sapiens) (UniProt P08684)
# Sequence (P08684 whole entry, looked up): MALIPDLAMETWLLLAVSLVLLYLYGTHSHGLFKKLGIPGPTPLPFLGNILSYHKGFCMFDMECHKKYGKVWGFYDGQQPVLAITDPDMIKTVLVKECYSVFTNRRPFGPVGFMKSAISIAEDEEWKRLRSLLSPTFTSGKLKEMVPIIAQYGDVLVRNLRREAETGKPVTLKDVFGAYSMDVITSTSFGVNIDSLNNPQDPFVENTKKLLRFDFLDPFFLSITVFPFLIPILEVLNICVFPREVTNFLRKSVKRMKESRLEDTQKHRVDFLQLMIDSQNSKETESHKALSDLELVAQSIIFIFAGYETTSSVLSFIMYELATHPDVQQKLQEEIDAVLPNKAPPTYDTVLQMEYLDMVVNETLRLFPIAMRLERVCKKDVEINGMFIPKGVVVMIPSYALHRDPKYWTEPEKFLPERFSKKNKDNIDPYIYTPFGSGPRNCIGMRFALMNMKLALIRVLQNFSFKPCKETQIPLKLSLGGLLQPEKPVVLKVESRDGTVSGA
# Test: Cytochrome panel assay with activity outcomes
# Conditions: recombinant CYP, pro-luciferin dealkylation, luminescence, p450-cyp3a4; series mostly up to 57.1 µM; activity, negative = inhibition: at the top concentration
# % is scaled to controls: 0 for no effect and ±100 for the full control effect.
SMILES,"activity, negative = inhibition",AC50
COc1cccc(OC)c1OCCNC[C@@H]1COc2ccccc2O1,–,2 µM (active) and 2.51 µM (active)
N#Cc1c(NC(=O)CCN2C(=O)c3ccccc3C2=O)oc(-c2ccccc2)c1-c1ccccc1,–,3.98 µM (active)
COc1ccc(CNc2ncnc3ccc(-c4cccnc4)cc23)c(OC)c1,–,1.26 µM (active)
COc1ccc(C(=O)N2CCC[C@@]3(CCN(Cc4cc(C(F)(F)F)cc(C(F)(F)F)c4)C3)C2)cc1,–,3.16 µM (active)
CCNc1ncc2nc(-c3cc(F)cc(F)c3)c(=O)n(CCC#N)c2n1,-5.56%,–
NC(=O)/C(=C\c1ccncc1)c1cccc2ccccc12,–,3.16 µM (active)
CCC[C@H](Sc1nc(N)nc2nc[nH]c12)C(=O)O,-4.34% [at 11.4 µM],–
N#Cc1cccc(NC(=O)N2CC[C@@]3(CCCN(C(=O)c4cccc(F)c4)C3)C2)c1,–,10 µM (active)
COc1ccc(O[C@H]2C=C[C@@H](c3ccccc3)O[C@H]2COC(=O)CC/C(C)=N\O[C@@H](C)c2cn([C@H](CO)Cc3ccccc3)nn2)cc1,–,3.98 µM (active) and 5.01 µM (active)
O=C(N/N=C/c1cc([N+](=O)[O-])ccc1N1CCNCC1)c1ccc([N+](=O)[O-])cc1,5.34%,–
O=C(Nc1ccc(-c2cn3ccccc3n2)cc1)c1cc(Br)ccc1O,-18.7% [at 11.4 µM],–
O=C(N/N=C/c1ccc(Cl)cc1Cl)Nc1ccccc1,-14%,–
CCN1C(=O)C2(SC(NC(C)=O)=NN2C(C)=O)c2cc(C)ccc21 (centres undefined),-6.6%,–
CCOC(=O)c1[nH]c2cc(OC)c(OC)cc2c1NC(=O)c1ccc2c(c1)OCO2,–,7.94 µM (active)
Cc1cc(C2C(C#N)=C(N)OC3=C2C(=O)CC(C)(C)C3)c(C)s1 (centres undefined),–,3.55 µM (active)
COCCNc1nc(-c2cccc(NS(C)(=O)=O)c2)nc2ccccc12,–,12.6 µM (active)
Cc1ccc(CSc2nnc3c(n2)OC2(Nc4ccccc4-3)C(=O)Nc3ccc(F)cc32)cc1 (centres undefined),-12.4% [at 2.29 µM],–
Cc1ccc(NC(=O)Cn2nc([N+](=O)[O-])c(Br)c2C)cc1C,-24.1% [at 2.29 µM],–
Cc1sc2nc(C3CC3)nc(SCC(=O)N3CC(=O)Nc4ccccc43)c2c1C,–,2.24 µM (active)
O=C1C2=CC[C@H]3C(=O)N(c4cccc(Oc5ccccc5)c4)C(=O)[C@@H]3[C@@H]2[C@H](O)[C@@H]2O[C@H]12,-4.92% [at 11.4 µM],–
CCN(Cc1ccccc1)Cc1cccc([N+](=O)[O-])c1,9.2%,–
COc1ccccc1NC(=O)C1=C(C)Nc2nc(-c3ccc(N(C)C)cc3)nn2C1c1ccncc1 (centres undefined),–,1.26 µM (active)
O=C(CCN1C(=O)c2cccc3cccc(c23)C1=O)N1CCN(Cc2ccc3c(c2)OCO3)CC1,–,1 µM (active)
CN(C)C(=O)/N=N\C(=O)N(C)C,-6.3%,–
CCn1nnnc1SCC(=O)c1ccc2c(c1)OCCO2,-31%,–
O=C(Cc1ccccc1)NC1CCN(S(=O)(=O)c2ccc(C(=O)O)cc2)CC1,10.8%,–
Cc1cccc(-n2nc([N+](=O)[O-])c(=NCc3cccnc3)n2O)c1,–,15.8 µM (active)

SMILES,"activity, negative = inhibition",AC50
C=CCn1c(-c2cccn(Cc3ccccc3)c2=O)n[nH]c1=S,–,12.6 µM (active)
COc1ccc(-c2nc3cnc(N(C)C)nc3n(CCc3ccccc3)c2=O)cc1,-16.1%,–
CO[C@@H]1COC(=O)C/C=C\[C@H](C)[C@@H](NS(=O)(=O)c2ccc(C)cc2)COC(=O)C/C=C\[C@@H]1C,–,3.98 µM (active) and 3.16 µM (active)
Cn1cc(C(=O)c2cccc(Cl)c2Cl)cc1C(=O)O,10.6%,–
Cc1ccc(C(C(=O)NC2CCCCC2)N2CCN(C(=O)c3ccco3)CC2)cc1 (centres undefined),-19.6% [at 2.29 µM],–
CN1CCN(c2ncc3nc(-c4ccccc4)c(=O)n(C)c3n2)CC1,16%,–
CC(=O)NN1C(=O)c2ccc(Oc3ccc([N+](=O)[O-])cc3)cc2C1=O,1.67%,–
CCSc1nc2c(c(=O)[nH]1)C(c1ccncc1)C(C(=O)OC(C)C)=C(C)N2 (centres undefined),–,1.12 µM (active)
COc1ccccc1CNc1ccnc(-c2ccc3c(c2)OCO3)n1,–,1.58 µM (active)
C[C@@H](CNC(N)=O)NC(N)=O,-2.29% [at 11.4 µM],–
Cc1ccc2nc(NC(=O)COC(=O)CSc3nc(C)cc(C)n3)sc2c1,21.9%,–
CC(C)=NO[C@@H](C)c1cn([C@H](CO)Cc2ccccc2)nn1,-28.8% [at 11.4 µM] and -23.4% [at 11.4 µM],–
CC1(C)O[C@H]2[C@@H](c3[nH]nc4c(=O)[nH]c(=O)[nH]c34)OC[C@H]2O1,-0.0029% [at 11.4 µM],–
O=C(NNC(=O)c1ccccc1-n1cccc1)c1ccc(Cl)c(Cl)c1,–,15.8 µM (active)
O=C1CCCC2=C1C(c1ccc(Cl)cc1)C1C(=O)c3ccccc3C1=N2 (centres undefined),–,14.1 µM (active)
CCN(CC)C(=O)CSc1nc2ccc(NC(=O)CSc3nnc(COc4ccccc4C)n3C)cc2s1,-17.9% [at 2.29 µM],–
COc1ccc(-c2cc(C(F)(F)F)n3nc(C(=O)N4CCCCC4)cc3n2)cc1,–,14.1 µM (active)
S=c1nc(-c2ccccc2)oc2c1CCCC2,-8.21%,–
c1ccc2oc(C3=NCCN3)cc2c1,-11.9%,–
Cn1cc(-c2nc3cnc(N4CCNCC4)nc3n(C)c2=O)c2ccccc21,–,20 µM (active)
CC(C)CN1CCC2(CC1)CCN(C(=O)c1csnn1)CC2,-13.7%,–
COCCNc1ncnc2ccc(-c3cccc(OC)c3)cc12,–,12.6 µM (active)
CC(=O)OCCCN1c2ccccc2Nc2nnc(-c3ccccc3)cc21,–,12.6 µM (active)
COc1ncc2ncc(=O)n(CCC#N)c2n1,-14.1%,–
CC(=O)OC[C@@H]1O[C@@H](O/N=C2/C[C@@H](O)[C@@H](O)[C@@H]3[C@@H]4C(=O)N(c5cccc(Oc6ccccc6)c5)C(=O)[C@H]4CC[C@@H]23)[C@H](OC(C)=O)[C@H](OC(C)=O)[C@@H]1OC(C)=O,-35.5% [at 11.4 µM],–
Cc1ccc(C(=O)C(OC(=O)CN2C(=O)c3ccccc3C2=O)c2ccccc2)cc1 (centres undefined),–,7.94 µM (active)
Cc1cnn(-c2cc(N/N=C/c3ccccc3F)ncn2)c1,-16.7% [at 2.29 µM],–
